From PubChem BioAssay AID504720 (Sanford-Burnham Center for Chemical Genomics, 2011)
Out of some 350,000 compounds screened, about 1,100 (0.31%) were called active. Cut-off read from the data, not from the text of the source: active = activation above about 50%; inactive = the rest. Only a selection was taken, and actives are over-represented in it overall.

These compounds were tested against Endoribonuclease toxin MazF (Escherichia coli (strain K12)) (UniProt P0AE70) (assay: activators of E. coli MazEF toxin-antitoxin RNase, primary screen, biochemical, fluorescence, uHTS (AID 504720)). Conditions: FAM/BHQ RNA-DNA oligo cleavage fluorescence, 5 h, at 20 µM, active compounds read high.
Chain of Endoribonuclease toxin MazF (Escherichia coli (strain K12)) (P0AE70 whole entry, looked up): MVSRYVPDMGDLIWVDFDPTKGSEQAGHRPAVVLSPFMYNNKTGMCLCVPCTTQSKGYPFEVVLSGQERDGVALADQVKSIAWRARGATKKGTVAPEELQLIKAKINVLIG

SMILES	activation
OCCC1CN(Cc2ccc3nsnc3c2)CCN1C1CCCCC1 (stereo not given)	5.81% (inactive)
CC(=O)c1ccc(NC(=O)c2ccc3c(Cl)c4c(nc3c2)CCCC4)cc1	61.1% (active)
CC(C(=O)NC1CCS(=O)(=O)C1)N1C(=O)/C(=C/c2ccc(Cl)cc2)SC1=S (stereo not given)	0.406% (inactive)
O=C(Nc1ncc2c(n1)-c1ccccc1OC2)c1ccc(Cl)cc1	3.08% (inactive)
COc1ccc(C(=O)Nc2ccc(C3(C#N)CCCC3)cc2)cc1OC	-19.2% (inactive)
C[C@@H](NC(=O)OC(C)(C)C)c1nnc(S(=O)(=O)Cc2ccccc2)o1	8.87% (inactive)
CC(C)Cn1c(CCC(=O)O)ccc1-c1cccs1	-11.1% (inactive)
CCC(=O)OCc1c(C(F)(F)F)nn(C)c1Oc1cccc(C(F)(F)F)c1	-2.22% (inactive)
C=CC[C@@H](CC(=O)NCCO)C(=O)N[C@H](C)COC(=O)[C@@H](CC=C)CC(=O)OC(C)(C)C	-0.071% (inactive)
CC(C)(C)[C@H]1C=C(C(=O)NCc2ccccc2)O[C@@H](OCc2ccc(CO)cc2)C1	3.75% (inactive)
O=C(NCCOc1ccccc1)N1[C@H]2CC[C@@H]1C=C(c1ccc(F)cc1OCc1ccccc1)C2	-1.59% (inactive)
O=C(COC(=O)Cn1[nH]c(=O)c2ccccc2c1=O)Nc1ncc(Cl)cc1Cl	-9.39% (inactive)
CC(C(=O)Nc1ccc(O)c(C(=O)O)c1)N1C(=O)/C(=C/c2cccs2)SC1=S (stereo not given)	3.14% (inactive)
COc1c(C)c2c(c(O)c1C/C=C(\C)CCC(=O)O)C(=O)OC2	6.86% (inactive)
Cc1ccccc1CSc1nnc(-c2cccnc2)n1N	-17.4% (inactive)
CCN1/C(=C\c2ccc3ccccc3[n+]2CC)Sc2cc(C)ccc21	79.5% (active)
O=C(Nc1ccc2oc(-c3ccc4ccccc4c3)nc2c1)c1cccs1	57.7% (active)
O=C(NCc1cccc(Cl)c1)C1=CC=CN2CCS(=O)(=O)N=C12	-3.56% (inactive)
Cc1cccc(N=Nc2c(O)[nH]c3ccc(F)cc23)c1	946% (active)
COc1cc(C(=O)N2CCN(C)CC2)cc(OC)c1OC	4.16% (inactive)
COc1ccc(NC(=O)c2cc([N+](=O)[O-])ccc2NC(=O)CNC2CCCCC2C)c(OC)c1 (stereo not given)	5.61% (inactive)
Cc1nc(Nc2ccc(S(=O)(=O)N3CCCC3)cc2)c2nnn(Cc3ccccc3)c2n1	12.1% (inactive)
COCCCNc1nc2c(-c3cccc(C)c3)nnn2c2ccc(Cl)cc12	6.31% (inactive)

SMILES	activation
Cc1ccc(Nc2nc(-c3ccc(O)cc3O)cs2)nc1	17.4% (inactive)
CCOCCOC(=O)C1=C(C)N(C)C(=O)NC1c1ccccc1F (stereo not given)	7.27% (inactive)
CCc1nc(Nc2ccc3nccnc3c2)c2oc3ccccc3c2n1	92.8% (active)
CCOc1ccc(N2C(=O)/C(=C/c3ccc(C)o3)N(C)C2=S)cc1	53.2% (active)
CCn1c(/C=N/NC(=O)c2ccc(OC)cc2)nc2ccccc21	-0.18% (inactive)
Cn1c2ccccc2n2c(=O)c(=O)n(CC(=O)c3ccc(F)cc3)nc12	-20.6% (inactive)
Cc1ccsc1CNn1cnnc1SCc1ccccc1F	54.5% (active)
CCOC(=O)CSc1nc(C)cc2c1C(=O)OC2	2.74% (inactive)
CC[C@]1(C(=O)OC)[C@H]2C(=O)N(C)C(=O)[C@H]2[C@H]2CN(C)C(=NCc3ccccc3)N21	74.5% (active)
COc1cc(S(=O)(=O)N2CCN(C(=O)C3CC3)CC2)ccc1NC(C)=O	3.42% (inactive)
Cn1nc(C(F)(F)F)cc1C(=O)O	11.7% (inactive)
Cc1ccn2c(-c3csc(Nc4ccc(C(=O)O)cc4)n3)c(C)nc2c1	-8.63% (inactive)
COc1ccc(CNC(=O)CCC(=O)Nc2nnc(C(C)C)s2)cc1	7.7% (inactive)
COc1ccc(NC(=O)c2oc3ccc(S(=O)(=O)N4CCOCC4)cc3c2C)cc1	8.57% (inactive)
CCC(C(=O)NC1CCCCC1)N(C(=O)c1snc(C(N)=O)c1N)c1ccc(OC)cc1OC (stereo not given)	8.72% (inactive)
COc1ccc(OC)c(NC(=O)c2cnn(-c3ccccc3Cl)c2NC(=O)c2ccco2)c1	4.29% (inactive)
O=C(COC(=O)c1ccccc1C(=O)N1CCN(c2ccccc2)CC1)NCc1ccccc1	67.3% (active)
Cc1c(C(=O)NCCN(C)C)oc2ccc(S(=O)(=O)N3CCCC3)cc12	111% (active)
O=C1/C(=C/c2coc3ccc(O)cc3c2=O)SC(=S)N1c1ccccc1	-53.2% (inactive)
O=C(CSc1ccc(Cl)cc1)NC1CC1	8.89% (inactive)
CCn1c(O)c(N=NC(=O)c2cccc(S(=O)(=O)N3CCCCC3)c2)c2ccccc21	-8.66% (inactive)
O=C1N[C@H](Cc2c[nH]c3ccccc23)COC(=O)[C@H](Cc2ccc(F)cc2)C/C=C\C[C@H]1CC(=O)N(CCO)Cc1ccccc1	-14.8% (inactive)
CCOc1ccccc1N1CCN(C(=O)c2ccc3[nH]c(C)c(C)c3c2)CC1	9.45% (inactive)

SMILES	activation
Cc1ccc(Sc2ccncc2S(N)(=O)=O)cc1	4.01% (inactive)
Cc1c(C(=O)NCCN2C(=O)S/C(=C\c3cccs3)C2=O)cccc1[N+](=O)[O-]	9.61% (inactive)
CCN(CC(=O)NCc1cccs1)C(=O)c1cccc(S(=O)(=O)Nc2ccccc2OC)c1	2.02% (inactive)
CCN1C[C@@H]2[C@@H]3C(=O)N(Cc4ccccc4)C(=O)[C@@H]3[C@](Cc3ccccc3)(C(=O)OC)N2C1=NC1CCCCC1	37.9% (inactive)
COc1cc(N2CCCC2)c(OC)cc1/C=C(/C#N)c1cccc(Br)c1	-128% (inactive)
O=C(NCCSc1ncc(-c2ccccc2)[nH]1)c1ccco1	3.87% (inactive)
O=C(NNC(=S)NCc1ccccc1)c1ccc(OC(F)F)cc1	-1.92% (inactive)
Cc1cc(C)cc(Oc2c(C(F)(F)F)oc3cc(OCC(=O)O)ccc3c2=O)c1	2.37% (inactive)
CN(C)Cc1c(O)ccc2occ(C(O)c3ccccc3)c12 (stereo not given)	8.71% (inactive)
CC(C)(C)OC(=O)CNC(=O)c1[nH]cnc1C(=O)N[C@@H](CCCCN)C(=O)OC(C)(C)C	-1.01% (inactive)
O=C1CN(C(=O)c2cc(F)cc(F)c2)c2ccccc2N1	10.5% (inactive)
CCOC(=O)C1CCN(C(=O)c2oc3ccc(S(=O)(=O)N4CCCCCC4)cc3c2C)CC1	-5.11% (inactive)
CCOC(=O)c1cc(NC(=O)c2cccnc2)ccn1	0.906% (inactive)
CCN(CC)CCOc1ccc2c(c1)C(=NNC(=O)c1ccccn1)c1cc(OCCN(CC)CC)ccc1-2	-0.85% (inactive)
COc1ccc(N=C2C=CC(=O)O2)cc1	6.95% (inactive)
CN(C(=O)CC(NC(=O)c1ccccc1)(c1ccccc1)c1ccccc1)c1ccccc1	10.5% (inactive)
COc1cc(OC)c(C(=S)N2CCCC2)cc1OC	9.16% (inactive)
CCOCCN(C=O)c1cccc(OC)c1	4.02% (inactive)
O=C(NCCCO)/C(=C\C=C\c1ccccc1)NC(=O)c1ccccc1Cl	-2.84% (inactive)
CN1C(=O)C(CC(N)=O)N(NC(=O)c2ccc(Cl)cc2)C1=S (stereo not given)	-6.03% (inactive)
Cn1nc(C(F)(F)F)cc1-c1ccc(/C=C(\C#N)C(=O)c2cccc(C(F)(F)F)c2)s1	730% (active)
CSc1ccccc1C(=O)OCC(=O)N1CCN(C(C)=O)CC1	1.11% (inactive)
C/C(=N\OC(=O)c1ccccc1)c1c(C)nc2cc(C)ccn12	4.56% (inactive)

SMILES	activation
COCCCNC(=O)c1c(F)c(F)c(F)c(F)c1F	5.56% (inactive)
CC(C)N(C(=O)COC(=O)c1ccccc1C(=O)N1CCN(c2ccc(F)cc2)CC1)C(C)C	5.64% (inactive)
COc1cccc(OC)c1CN(C)C(=O)c1cnccc1C(F)(F)F	-0.62% (inactive)
COc1cccc(NC(=O)c2ccc3c(SCC(=O)O)c4c(nc3c2)CCCC4)c1	0.29% (inactive)
COc1cc(OC)cc(C(=O)Nc2ccc(-c3nc4ccccc4o3)c(O)c2)c1	-11.7% (inactive)
CSCCC1NC2(C(=O)Nc3ccc(Cl)cc32)[C@@H]2C(=O)N(C3CCCC3)C(=O)[C@H]12 (stereo not given in full)	2.84% (inactive)
Cc1ccc2cccc([N+](=O)[O-])c2n1	4.29% (inactive)
CCOC(=O)N1CCN(C(=O)c2ccc3nc4cc(Cl)ccc4c(=O)n3c2)CC1	-2.93% (inactive)
Cc1nc(SCC(=O)Nc2cc(C)on2)c2c3c(sc2n1)CCCC3	63.5% (active)
CCn1c(/C=C/c2ccc([N+](=O)[O-])o2)nc2ccccc2c1=O	1270% (active)
Cc1cccc(N2C(=O)C3C(c4ccccc4)OC4(C(=O)c5ccccc5C4=O)C3C2=O)c1 (stereo not given)	0.83% (inactive)
COc1cc(C(=O)N2C(=O)c3cccc(N)c3C2=O)cc(OC)c1OC	75.9% (active)
CC(C)CCNC(=O)c1ccc2c(Cl)c3c(nc2c1)CCC3	0.61% (inactive)
NS(=O)(=O)c1ccc(NC(=S)NNC(=O)c2cccs2)cc1	13.7% (inactive)
COc1ccc(NC(=O)CSc2nnc(-c3ccccc3F)n2C2CC2)cc1S(N)(=O)=O	3.2% (inactive)
CC(C)(C)N(Cc1ccccc1)C(=O)COC(=O)CCc1c[nH]c2ccccc12	5.36% (inactive)
Oc1ccc(N2CCN(C(=S)NCc3ccccc3)CC2)cc1	-1.54% (inactive)
O=c1o[nH]c(-c2ccccc2)c1N=Nc1c(F)cccc1Cl	-10.5% (inactive)
CCN1/C(=C/c2ccc3ccc(C)cc3[n+]2CC)Sc2ccccc21	72.6% (active)
O=C(NNC(=S)Nc1ccc(F)cc1)[C@H]1C[C@@H]1c1ccccc1	12.2% (inactive)
Cc1[nH]c(C)c(S(=O)(=O)N2CCC(C)CC2)c1C(=O)N1CCCC1	1.65% (inactive)
